We go through 30 compounds from PubChem BioAssay (NCATS).

Inconclusive results are not listed. Activity calls are given as the source filed them. Calls follow the shape of the dose curve; as a rule, active = well fitted cell-killing curve with a large enough effect; inconclusive = small, poorly fitted or top-dose-only effect; inactive = flat fitted curve, though single readings scatter. Numbered stars: 1 amine (or outer) side, 2 acyl side, 3 side chain; on linkers, the order of the positions; unused ones are H or OH. Bridge positions count the residues as written; N and C are the ends. Square brackets hold non-standard residues; d marks the D form. Peptide text beside a SMILES is read from it. I, II: the chains in the order shown. Actinocin(9to1) = Cc1c2oc3c(C)ccc(C(=O)[*:1])c3nc-2c(C(=O)[*:2])c(N)c1=O; NMeV = CN[C@H](C(=O)O)C(C)C; Sar = CNCC(=O)O
Potency is read from the fitted curve at half-maximal effect.

This experiment in a line: qHTS of pediatric cancer cell lines to identify multiple opportunities for drug repurposing: Confirmatory screen for A673 cells (AID 1347110).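 Also: cells exposed to compound for 48 h before the viability read; nearly all actives have a fitted effect of over 65% in size.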 As to conditions: A673 Ewing sarcoma cell viability; series mostly up to 45.9 µM. From the text:
Drug repurposing or repositioning has been offered as a strategy for drug development in oncology programs. This approach has special potential for childhood cancers and other rare or orphan diseases, where the expected return on new drug development has been a disincentive to pharmaceuticals.
In this project we exploit the poly-pharmacology of drugs to discover new indications via phenotypic screening of a panel of 19 well-characterized cell lines derived from solid tumors seen in children and adolescents. The goal is to identify approved drugs with previously unrecognized anticancer properties that has the potential to reveal new mechanisms and biological processes involved in carcinogenesis or drug resistance. We employed a titration-based paradigm (quantitative high-throughput screening or qHTS), where all compounds were tested at multiple concentrations for their effect on cell viability. Concentration-response curves (CRCs) were derived directly from the primary screen, and both potency and efficacy values were used to identify compounds with robust bioactivity profiles. We screened the NIH Chemical Genomics Center (NCGC) Pharmaceutical Collection (NPC) and Mechanism Interrogation Plate (MIPE) small molecule collections of approved and investigational compounds against these cell lines; and measured metabolically active cells after 48 hours of compound treatment as a proxy for cell viability.
Assay Submitter: Nathalia J. Martinez, National Center for Advancing Translational Sciences, National Institutes of Health, Rockville, MD, USA; email: natalia.martinez@nih.gov.
[1] Shen, M et al. Quantitative high-throughput phenotypic screening of pediatric cancer cell lines identifies multiple opportunities for drug repurposing. Oncotarget 2017 Dec 19;9(4):4758-4772. PMID 29435139.
The cells were obtained from University of North Carolina (UNC), Pediatric Preclinical Testing Program (PPT), and Coriell Institute (CI).
qHTS cell viability assay:
Cells were assayed in growth media at a density of 500-1,000 cells/well. Five microliters of cells were dispensed into 1,536-well, white, solid-bottom, TC-treated plates (Greiner Bio One) using a multidrop dispenser and incubated at 37 degrees C, 5% CO2, under a humidified atmosphere for 5 hours. Twenty-three nanoliters of compounds and controls (neutral control DMSO or positive control bortezomib at final concentration of 2.3 uM) were subsequently transferred by Kalypsys pintool. For primary screens, the MIPE collection was tested at 11-point dilutions (final concentrations range from 0.78 nM to 46 µM) and the NPC collection at 8-point dilutions (final concentrations range from 0.59 nM to 46 µM). Compounds tested in follow-up screens were assayed at 11-point dilutions. Cells were incubated for 48 hours, followed by addition of 3 uL of CellTiter-Glo (Promega). After a 15min incubation at room temperature, samples were analyzed for luminescence intensity using a ViewLux High-throughput CCD imager equipped with clear filters.
Consider `Cc1c2oc3c(C)ccc(C(=O)N[C@@H]4C(=O)N[C@H](C(C)C)C(=O)N5CCC[C@H]5C(=O)N(C)CC(=O)N(C)[C@@H](C(C)C)C(=O)O[C@@H]4C)c3nc-2c(C(=O)N[C@@H]2C(=O)N[C@H](C(C)C)C(=O)N3CCC[C@H]3C(=O)N(C)CC(=O)N(C)[C@@H](C(C)C)C(=O)O[C@@H]2C)c(N)c1=O` (I: T[dV]P[Sar][NMeV] / II: T[dV]P[Sar][NMeV]; ester I:1-I:C, II:1-II:C; linker I:N-II:N via Actinocin(9to1)), for which the Potency was 13.1 nM (active). As to `CC(=O)O[C@]1(C(C)=O)CC[C@H]2[C@@H]3C[C@H](C)C4=CC(=O)CC[C@]4(C)[C@H]3CC[C@@]21C`, the Potency was 1310 nM (active). For `CC(=O)OCC(=O)[C@@]12N=C(C)O[C@@H]1C[C@H]1[C@@H]3CCC4=CC(=O)C=C[C@]4(C)[C@H]3[C@@H](O)C[C@@]12C` the value was 293 nM (active); for `C[C@]12C=CC(=O)C=C1[C@@H](F)C[C@@H]1[C@@H]2[C@@H](O)C[C@@]2(C)[C@H]1CC[C@]2(O)C(=O)CO`, “inactive”; for `C[n+]1c2cc(N)ccc2cc2ccc(N)cc21` (tested in a mixture with another compound), 5220 nM (active).

On to `C[C@H]1C[C@H]2[C@@H]3CCC4=CC(=O)C=C[C@]4(C)[C@@]3(Cl)[C@@H](O)C[C@]2(C)[C@@]1(O)C(=O)CO`, for which the Potency was 18500 nM (active). For `CCCC(=O)O[C@]1(C(=O)CO)CC[C@H]2[C@@H]3CCC4=CC(=O)CC[C@]4(C)[C@H]3[C@@H](O)C[C@@]21C` the value was “inactive”; for `COc1cc(C=C2CCC/C(=C\c3ccc(O)c(OC)c3)C2=O)ccc1O`, 185 nM (active). For `CN(C)/N=N/c1nc[nH]c1C(N)=O`, the Potency result was “inactive”.

As for `CCOc1ccc2nc3cc(N)ccc3c(N)c2c1`, the Potency is 18500 nM (active).

`CC(=O)OCC(=O)[C@@]1(O)CC[C@H]2[C@@H]3CCC4=CC(=O)C=C[C@]4(C)[C@H]3[C@@H](O)C[C@@]21C`: the Potency result was “inactive”. For `OC[C@H]1O[C@@H](n2cnc3c(=S)nc[nH]c32)[C@H](O)[C@@H]1O` the value was 2080 nM (active). Regarding `C[C@@H]1C[C@H]2[C@@H]3CCC4=CC(=O)C=C[C@]4(C)[C@@]3(F)[C@@H](O)C[C@]2(C)[C@H]1C(=O)CO`, the Potency entry is “inactive”. `COc1cccc2c1C(=O)c1c(O)c3c(c(O)c1C2=O)C[C@@](O)(C(=O)CO)C[C@@H]3O[C@H]1C[C@H](N)[C@H](O)[C@H](C)O1`: the Potency is 928 nM (active).

As to `CCCCCCC[N+](CC)(CC)CCCCc1ccc(Cl)cc1`, the Potency is 3690 nM (active). Take `CC(=O)[C@H]1CC[C@H]2[C@@H]3C[C@H](C)C4=CC(=O)CC[C@]4(C)[C@H]3[C@@H](O)C[C@]12C`: the Potency entry was “inactive”. For `CCCCC(CC)CN=C(N)NC(N)=NCCCCCCN=C(N)NC(N)=NCC(CC)CCCC` (stereo not given) the value was 3290 nM (active). For `NC(CO)(CO)CO`, the Potency entry was “inactive”. For `COc1c(C)c2c(c(O)c1C/C=C(\C)CCC(=O)O)C(=O)OC2` the value was 2610 nM (active). For `COCc1c(C(C)C)nc(C(C)C)c(/C=C/[C@@H](O)C[C@@H](O)CC(=O)O)c1-c1ccc(F)cc1` the value was 414 nM (active); for `CC1(C)O[C@@H]2C[C@H]3[C@@H]4C[C@H](F)C5=CC(=O)CC[C@]5(C)[C@H]4[C@@H](O)C[C@]3(C)[C@]2(C(=O)CO)O1`, “inactive”. For `CN(C)C(=S)SC(=S)N(C)C`, the Potency is 2610 nM (active). As to `NC(=O)CC[C@@H]1NC(=O)[C@H](Cc2ccccc2)NC(=O)[C@H](Cc2ccc(O)cc2)NC(=O)CCSSC[C@@H](C(=O)N2CCC[C@H]2C(=O)N[C@@H](CCCN=C(N)N)C(=O)NCC(N)=O)NC(=O)[C@H](CC(N)=O)NC1=O`, the Potency entry is “inactive”. As for `C[C@@H]1C[C@H]2[C@@H]3C[C@H](F)C4=CC(=O)C(Cl)=C[C@]4(C)[C@@]3(F)[C@@H](O)C[C@]2(C)[C@@]1(O)C(=O)CO`, the Potency entry was “inactive”. For the compound `CC(=O)OCC(=O)[C@@]1(O)[C@H](C)C[C@H]2[C@@H]3CCC4=CC(=O)C=C[C@]4(C)[C@@]3(F)[C@@H](O)C[C@@]21C`, the Potency was 9270 nM (active). As to `CC(=O)OCC(=O)[C@@]1(OC(C)=O)[C@@H](C)C[C@H]2[C@@H]3C[C@H](F)C4=CC(=O)C=C[C@]4(C)[C@@]3(F)[C@@H](O)C[C@@]21C`, the Potency result is “inactive”. For `CC1(C)O[C@@H]2C[C@H]3[C@@H]4CCC5=CC(=O)CC[C@]5(C)[C@@]4(F)[C@@H](O)C[C@]3(C)[C@]2(C(=O)CCl)O1`, the Potency entry is “inactive”.

Consider `C[C@]12CCC(=O)C=C1CC[C@H]1[C@@H]3CC[C@](O)(C(=O)CO)[C@@]3(C)C[C@H](O)[C@@]12F`, for which the Potency entry is “inactive”.

With `CCCCC(=O)O[C@]1(C(=O)CO)CC[C@H]2[C@@H]3CCC4=CC(=O)CC[C@]4(C)[C@H]3[C@@H](O)C[C@@]21C`, the Potency entry was “inactive”.

For the compound `CC(C)(C(=O)c1cccnc1)c1cccnc1`, the Potency was 369 nM (active).
